Data: PubChem BioAssay AID624202 (National Center for Advancing Translational Sciences (NCATS), 2012)
Out of some 380,000 compounds screened, about 4,000 (1.1%) were called active. About 3% were inconclusive and are not listed. The call rests on the fitted dose curve; in most records, active means well fitted activation curve with a large enough effect; inconclusive means small, poorly fitted or top-dose-only effect; inactive means no such curve, though single readings can be large or run the other way. The entries come from a sample that favours actives as a whole.

Assay: qHTS Assay to Identify Small Molecule Activators of BRCA1 Expression; further: nearly all actives have a fitted effect of over 80% in size
Details: MCF7-BRCA1-FFLuc reporter, luminescence, 48 h; series mostly up to 46.1 µM; activation: at the top concentration
Procedure, shortened: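 Activators of BRCA1 expression were detected as increased firefly luciferase luminescence in engineered MCF7 cells after 48 h compound incubation. Signals were scaled to genistein 10 microM as full activation.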
Potency means the concentration at half of the fitted maximal effect.

activation, inactive:
CCc1ccc2nc(Nc3ncc(C(C)=O)c(C)n3)nc(C)c2c1 0.142%
CC(=O)Nc1cccc(/C(C)=N/NC(=O)c2c(-c3ccccc3Cl)noc2C)c1 -35.1%
CCc1ccccc1NS(=O)(=O)c1ccc2nc(-c3ccccc3)[nH]c2c1 -11.7%
CC(C)=C1SC(N2CCN(c3ccc(C)c(Cl)c3)CC2)=NC1=O -11.5%
O=C(COc1ccccc1)OCc1cc(=O)n2nc(-c3cccs3)sc2n1 0%
Cc1cc(C)cc(NC(=O)Cn2c(=O)c3ccccc3n3nncc23)c1 7.25%
COc1ccc(S(=O)(=O)Nc2cccc3cccnc23)c(N)c1 -64.9%
Fc1ccc(COc2cccc(-c3n[nH]c(=S)o3)c2)cc1 0.968%
CCOC(=O)CSc1nnc(CNC(=O)c2cccs2)n1-c1ccccc1 -17.3%
COc1ccc(-c2nc(=N)sn2-c2ccccc2)cc1 3.98%
CC(C)c1ccc(NC(=O)CN(C)S(=O)(=O)c2ccc3c(c2)c(=O)n(C)c(=O)n3C)cc1 6.46%
O=C(c1cccs1)N1CCCC(c2nc(-c3ccc(F)cc3)no2)C1 (stereo not given) 78.6%
COC(=O)c1ccccc1NC(=O)Cn1c(=O)cc(C)c2c(C)nn(-c3cccc(Cl)c3C)c21 4.63%
CCOC(=O)c1cc(OC(=O)c2ccccc2Cl)n(-c2ccccc2)n1 3.87%
CCC(=O)Nc1ccc(C(=O)Nc2cc(C)on2)cc1 78.7%
COc1ccc(CN(Cc2ccccc2)C(=O)c2ccc(O)cc2)cc1COc1ccc(NC(C)=O)cc1 -5.58%
COc1ccc(-n2c(=O)c3c(c4cc(OC)ccc4n3C)n(Cc3cccc(C)c3)c2=O)cc1 -15.1%
Cc1cc2oc3ccc(NCCC4CCCN4C)cc3c(=O)c2cc1C (stereo not given) -78%
O=C(O)CCC(=O)Nc1ccc(N2CCOCC2)cc1 3.88%
COc1cc2nc(SCC(=O)Nc3ccccc3F)n3nc(-c4ccccc4)nc3c2cc1OC 0%
CS(=O)(=O)c1ccc(C(=O)NNC(=O)c2cccs2)cc1 1.26%
COc1cccc(CNCc2c(C(=O)O)n(Cc3ccc(C)cc3)c3cc(C)ccc23)c1OC 4.07%
COc1ccc(C)cc1NC(=O)CCc1c(C)nn(-c2ccc(N3CCOCC3)nn2)c1C 19.3%
COC(=O)c1ccc(C2C(C(=O)Nc3ccccc3)=C(C)Nc3nc4ccccc4n32)cc1 (stereo not given) 1.34%
Cc1ccc(OCc2cc(C(=O)N(C)CCn3ccnc3C)no2)cc1C 33.8%
Cc1oc2ncnc(N3CCCCC3)c2c1C(=O)N1CCN(c2cccc(Cl)c2)CC1 -29.6%
CCCCOc1ccc(C(=O)Nc2cccc(-c3nc4ccccc4o3)c2C)cc1 -3.11%
CN(C(=O)CSc1nc2ccccc2n1Cc1ccccc1C#N)c1ccccc1 0%
COC(=O)c1ccccc1NC(=O)c1cnn(-c2ccc(F)cc2)c1-n1cccc1 -37%
COc1ccc(C(=O)OCC(=O)c2ccc(Cl)s2)c(OC)c1OC -2.37%
Cc1cccc(OCC(=O)OCC(=O)Nc2ccc(Cl)cn2)c1 -9.48%
Cc1ccc2[nH]cc(CCCN3C(=O)c4ccccc4C3=O)c2c1 43.5%
COC(=O)C1=C(C(=O)OC)[C@@H]2N(Cc3ccccc3)c3ccccc3[C@@]23C[C@@H](C(=O)OC)N(S(=O)(=O)c2ccc(C(F)(F)F)cc2)C3=N1 -3.67%
COc1ccc(S(=O)(=O)N(C)C)cc1NC(=O)COC(=O)c1n[nH]c2ccccc12 -5.05%
CN(CC(=O)Nc1cccc(C(F)(F)F)c1)S(=O)(=O)c1cccs1 14.2%
COc1cc(OC)c(/C=C/c2ccnc3ccccc23)c(OC)c1 -43.7%
COc1ccc(-c2cc(C(F)(F)F)n3nc(-c4ccccc4)cc3n2)cc1OC -55.7%
O=C(O)C1=C/C(=C/C=[N+]2c3cc(O)c(O[C@H]4OC(CO)[C@@H](O)[C@@H](O)[C@@H]4O)cc3C[C@@H]2C(=O)[O-])C[C@H](C(=O)O)N1 (stereo not given in full) 7.03%
O=C(NC(=S)Nc1ccc(Br)cc1F)C1CCCCC1 34.2%
CC(C)C(=O)Nc1nnc(Sc2ccc(N(C)C)cc2)s1 -16.1%
CC(=O)c1ccc(Nc2nc(C(N)c3ccccc3)cs2)cc1 (stereo not given) 18.7%
CC1=C(C(=O)OCc2ccc(C)cc2)C(c2ccccc2Cl)CC(=O)N1 (stereo not given) -3.29%
COc1ccc2oc(-c3ccc(C)c(NC(=O)c4sc5ccccc5c4Cl)c3)nc2c1 -5.08%
Cc1cccc(NC(=O)CSCC(=O)Nc2nnc(C3CC3)s2)c1 -38.4%
CN(C)C(CNC(=O)c1cc2ccccc2o1)c1ccccc1 (stereo not given) -8.03%
CCC(=O)c1c[nH]c(C(=O)NCC2CCCO2)c1 (stereo not given) -7.15%
COc1ccc(-c2nc(C)c(CCNC(=O)c3ccc(C(F)(F)F)cc3)s2)cc1OC 8.95%
COc1cc(Cl)c(C)cc1NC(=O)CN1CCCCCC1 15.9%
CC(=O)c1ccc(NC(=O)c2nc(-c3ccc(C)cc3)n3c2CCCCC3)cc1 -35.8%
Cc1c(C)c(C)c(S(=O)(=O)NCCc2ccccn2)c(C)c1C -0.0453%

Potency, active:
OC(COc1ccc2ccccc2c1)CN1CCOCC1 (stereo not given) 11.2 µM
COc1ccc(-c2onc3ccc(C(C)=O)cc23)cc1 8.91 µM
O=C(c1nnc(-c2ccc(Cl)cc2)o1)C1CCCC1 11.2 µM
O=C(NC(=S)Nc1ccc(Cl)cc1Cl)C1CC1 3.16 µM
Fc1ccc2nc(N3CCCCC3)sc2c1 4.47 µM
O=C(O)c1ccccc1CSc1nc2ccccc2s1 5.62 µM
Cc1ccc(C(=O)Nc2nc3ccc(Cl)cc3s2)o1 0.891 µM
COCn1c(COc2ccccc2)nc2ccccc21 12.6 µM
O=C(CSc1nnc(-c2c[nH]c3ccccc23)o1)c1ccccc1 12.6 µM
C=CCNC(=O)c1cc(-c2ccccc2O)on1 5.62 µM
